From PubChem BioAssay (NCATS)
Results filed as inconclusive are left out. Active and inactive are the calls of the source. The call rests on the fitted dose curve; in most records, active means well fitted curve in the direction sought with a large enough effect; inconclusive means small, poorly fitted or top-dose-only effect, or another doubt; inactive means no such curve, though single readings can be large or run the other way.

Experiments:
[1] = KB-8-5-11 P-gp reporter qHTS against the NCATS DSHEA and TCM libraries (AID 1919977); settings: KB-8-5-11 cells; series mostly up to 26.1 µM; further: 0% is about no effect
Procedure, shortened: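 Viability of drug-resistant KB-8-5-11 cells is measured by CellTiter-Glo luminescence following roughly 72 h treatment at 37C. Substances were titrated, with bortezomib as intraplate control.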

[2] = qHTS Counterscreen for compound interference against the NCATS DSHEA and TCM libraries (AID 1919978); settings: firefly luciferase detection reagent interference, luminescence;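 further: compounds preincubated with 1 µM D-luciferin or buffer before detection reagent; % of control where 0% means no effect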
Procedure, shortened: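 Interference check: test samples were incubated with D-luciferin (final 1 uM) or buffer only for 15 min, room temperature, in a qHTS titration up to 39.8 uM, then developed with detection reagent and read by luminescence.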

[3] = Dual reporter qHTS for agonist of Pregnane X Receptor (hPXR) against the NCATS DSHEA and TCM libraries: Fluorescence readout (AID 1920058); settings: PXR dual reporter cells; series mostly up to 68.2 µM; further: 0% is about no effect
Procedure, shortened: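 Fluorescence read-out for cell viability: CellTiter-Fluor, 1 h at 37 °C, Ex/Em 405/540 nm. This followed ~24 h treatment of hPXR-Luc HepG2 cells with substances in agonist mode.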

Measured: max response

C=C(CO)C(=O)O[C@H]1CC(=C)[C@@H]2C[C@H](O)C(=C)[C@@H]2[C@H]2OC(=O)C(=C)[C@@H]21
inactive: [1] | [2] -4.75% | [3]
